The record followed here is PubChem BioAssay AID1220 (Sanford-Burnham Center for Chemical Genomics, 2008).

The whole screen tested about 190,000 compounds, of which about 1,300 (0.68%) were called active. For the sample, actives were picked, then their nearest neighbours and some compounds at random. A number with no mark means an inactive call. Rule as the data show it: active = inhibition above about 50%; inactive = the rest.

The target in the assay is Mannose-6-phosphate isomerase (Homo sapiens) (UniProt P34949). As to the kind of experiment: human PMI inhibitors, high substrate, primary screen, biochemical, fluorescence intensity, high mannose 6-phosphate (AID 1220). The following applies: recombinant PMI enzyme, coupled fluorescence intensity; at 20 µM; stronger effect = higher value.
Chain of Mannose-6-phosphate isomerase (Homo sapiens) (P34949 whole entry, looked up): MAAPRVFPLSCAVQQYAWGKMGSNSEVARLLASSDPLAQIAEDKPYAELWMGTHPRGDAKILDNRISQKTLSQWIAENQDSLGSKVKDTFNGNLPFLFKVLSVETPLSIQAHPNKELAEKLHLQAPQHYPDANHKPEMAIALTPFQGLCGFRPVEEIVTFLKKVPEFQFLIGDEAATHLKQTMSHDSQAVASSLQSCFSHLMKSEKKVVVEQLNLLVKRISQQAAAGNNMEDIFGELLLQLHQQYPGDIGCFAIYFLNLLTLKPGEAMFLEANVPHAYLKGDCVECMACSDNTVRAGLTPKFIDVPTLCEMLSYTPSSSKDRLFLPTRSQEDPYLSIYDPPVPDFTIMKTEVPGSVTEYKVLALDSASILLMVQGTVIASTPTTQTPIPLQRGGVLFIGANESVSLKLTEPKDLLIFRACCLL
Turning to `COc1cc(/C=C2\CC/C(=C\c3cc(OC)c(OC)c(OC)c3)C2=O)cc(OC)c1OC`, the inhibition is 11.2%. Next, `COc1ccccc1CNC(=O)c1c(N)n(CCCN2CCOCC2)c2nc3ccccc3nc12`: 52.5% (active). For the compound `COC(=O)C1=C(C(=O)OC)SC(=C2C(=S)C(C)(C)N(C(=O)CC(C)C)c3ccccc32)S1`, the inhibition is 33%. As for `O=C(Nc1ccc(NC(=O)C2CCCN2C(=O)OCc2ccccc2)cc1)c1ccco1` (configuration not stated), the figure is -8.3%; as for `CCN(CC)C(=S)SCC(=O)c1ccccc1`, 7.7%. Next, `Cc1nnc(N/N=C/c2ccco2)n1N`: 56.6% (active). Next, `N#CC1=C(N)C2=C(N3CCCCC3)CCCC2C1(C#N)C#N` (configuration not stated): 11.7%; `Cc1n[nH]c(C)c1Sc1ccccc1N=Cc1cc(Cl)cc([N+](=O)[O-])c1O`: 0.8%; `c1ccc(CN2CCN(C3=Nc4cccc5cccc3c45)CC2)cc1`: 21.9%.

Turning to `CCOc1cc(NC(=S)Nc2cccc(OC)c2)c(OCC)cc1NC(=O)C1CC1`, the inhibition is 56.8% (active). For the compound `Fc1ccc(NC(=S)N2CCn3cccc3C2c2cccnc2)cc1` (configuration not stated), the inhibition was 1%. On to `Cc1ccc(NCCC(=O)c2cccs2)cc1Cl`, for which the inhibition is 18.9%. Next, `COc1ccccc1N1CCN(Cc2ccc(OC)c(OC)c2OC)CC1`: -2.8%. As for `Cc1cc(-c2ccco2)n(-c2ccccc2)n1`, the figure is 50.5% (active); as for `COc1ccc2[nH]c(=O)c(CN(C(=O)C3CCCO3)c3ccc(C)cc3)cc2c1` (configuration not stated), 50% (active); as for `COc1cc(OC)cc(C(=O)OCC(=O)Nc2ccc(N3CCCCC3)cc2)c1`, -11.3%. As for `Clc1cc(Cl)cc(C2=NCCC(c3ccccc3)O2)c1` (configuration not stated), the figure is 15.6%; as for `COc1ccc(N)cc1-n1c(C)ccc1C`, 64.2% (active). Turning to `CCCCN1C(=O)/C(=C/C=C2\Oc3ccccc3N2CC)SC1=S`, the inhibition was 19.9%. For `CN(C)CCCNc1oc(-c2ccccc2)nc1C#N`, the inhibition was -7.3%. As for `CCn1cnc2cc(NCc3nc4ccccc4n3C)ccc21`, the figure is 14.9%; as for `O=[N+]([O-])c1cc(-c2ccc(C(=S)N3CCOCC3)o2)ccc1Cl`, 61% (active).

In the case of `O=C(COC(=O)CCc1ccccc1)Nc1cc(S(=O)(=O)N2CCOCC2)ccc1N1CCCC1`, the inhibition was 7.1%. As to `COc1ccc2c(c1)CCc1c(C(=O)NCc3ccc(F)cc3)noc1-2`, the inhibition was 9.9%. For `COc1cccc(C(=O)Nc2ccc(S(=O)(=O)Nc3onc(C)c3C)cc2)c1`, the inhibition is -1.9%. As for `Cc1csc(=Nc2c(C)n(C)n(-c3ccccc3)c2=O)n1-c1ccccc1`, the figure is 5.3%; as for `CC1(C)CC(=O)C(C=Nc2cccnc2/N=C/C2=C(O)CC(C)(C)CC2=O)=C(O)C1`, 58.8% (active). Next, `CCOc1cc(N2CCOCC2)c(OCC)cc1NC(=O)c1ccccc1`: 28.4%; `CCc1ccccc1S(=O)(=O)Cc1ccc(C(=O)NCc2ccc3c(c2)OCO3)o1`: -1.6%; `COC(=O)C1=C(C)NC(C)=C([N+](=O)[O-])C1c1ccccc1C(F)(F)F` (configuration not stated): -0.9%. Next, `CN(C)N1C(N)=C(C#N)C(c2cccs2)C2=C1CCCC2=O` (configuration not stated): 33.2%; `Cc1nc2sccn2c1P(c1c(C)nc2sccn12)c1c(C)nc2sccn12`: -5.7%.

As for `O=C(Nc1cccc2ccccc12)N1CCN(c2ncccn2)CC1`, the inhibition was 68.9% (active). As for `NNC(=O)COc1ncn(-c2ccccc2)n1`, the figure is 4.5%. As for `O=C(N1CCOCC1)N(CCN1CCOCC1)Cc1cccc2ccccc12`, the figure is 6.2%; as for `COC(=O)c1ccc(COC(=O)CNC(=O)c2ccco2)cc1`, 1.5%; as for `O=C1/C(=C\c2ccco2)SC(=S)N1c1ccc(O)cc1`, 39.1%. As to `COc1cccc(-n2c(C)c3c(OC)cccc(=O)c3c2C)c1`, the inhibition was 61% (active). As for `Cc1ccc(CN(CC(=O)N/N=C/c2ccco2)S(=O)(=O)c2ccc(C)cc2)cc1`, the figure is 4.9%; as for `CCn1cc(C(=O)O)c(=O)c2cnc(N3CCNCC3)nc21`, 14.5%. Next, `CCCCC(=O)Nc1ccc(NC(=O)c2cc(OC)c(OC)c(OC)c2)cn1`: 3.2%. As for `COc1ccc(N)c2c1C(=O)c1ccccc1C2=O`, the figure is 23.8%; as for `Cc1nc2nc(SCC(=O)N3CCOCC3)nn2c(C)c1Cc1c(F)cccc1Cl`, 18.6%; as for `Nc1c(C(=O)Nc2ccccc2)sc2nc(-c3ccco3)ccc12`, 15.1%. As for `CCn1c(Cc2ccccc2)nnc1SCC(=O)NC(C)(C)C`, the inhibition was 52.9% (active). Next, `CCCc1nc2c(sc3nc4c(cc32)COC(C)(C)C4)c(=O)n1CCN(CC)CC`: -0.7%.

With `COC(=O)c1ccc(CSCC(=O)Nc2ccccc2)cc1`, the inhibition is 6.4%. As for `CC1CCN(S(=O)(=O)c2ccc(C(=O)OCc3ccc4c(c3)OCO4)cc2)CC1`, the figure is -5.5%; as for `COC(=O)c1cc(S(=O)(=O)n2nc(C)c(Br)c2C)c(Cl)cc1Cl`, -5%; as for `COC(=O)Cc1ccc2oc(-c3cccnc3)nc2c1`, 1.9%. With `Cc1nnc(N/N=C/c2ccc(-c3ccccc3F)o2)n1N`, the inhibition was 33.4%.

Consider `COc1ccccc1NC(=S)NCc1ccco1`, for which the inhibition is -7.4%. As for `CN(C)c1nc(N)nc(-c2nc3ccccc3s2)n1`, the figure is 6.8%; as for `CN1CCN(Cc2cc(Cl)c3cccnc3c2OC(=O)c2cccs2)CC1`, 50.4% (active). As for `COc1ccc(CC(=O)NNC(=O)c2cccs2)cc1`, the figure is -0.3%; as for `N#CC1=C(N)OC2=C(C(=O)CCC2)C12CCN(C(=O)OCc1ccccc1)CC2`, -6.7%. Next, `O=C(Nc1ccc(F)cc1F)Nc1ccc(F)cc1F`: -3.6%. In the case of `CC(SC1CCCC1)C(=O)Nc1ccnn1C(C)C` (configuration not stated), the inhibition was -2.4%. As for `CCOC(=O)c1c2ccc(OCC(=O)N/N=C/c3ccccc3C(F)(F)F)cc2n2ccccc12`, the figure is 64.2% (active); as for `COc1cc(/C=C(/NC(=O)c2ccccc2)C(=O)Nc2ccccc2)c([N+](=O)[O-])cc1OC`, 27.2%; as for `COCC(C)NC(=O)C(C)Oc1ccccc1` (configuration not stated), -3.4%.

As for `CCOC(=O)C1(Cc2cccc(F)c2)CCN(C(=O)C2CCCO2)CC1` (configuration not stated), the inhibition is -13.3%. Regarding `CCc1ccc(NC(=S)N2CCCCCCC2)cc1`, the inhibition was -7.1%. As for `CCNC(=S)Nc1ccc(S(=O)(=O)Nc2cc(C)nc(C)n2)cc1`, the figure is -7.6%; as for `CC(C)Oc1ccc(C(CC(=O)O)n2cnnn2)cc1` (configuration not stated), 2%. Next, `Cc1ccc(Cn2c(=O)sc3ccccc3c2=O)cc1`: 8%; `CCOc1ccc2nc(NC3=NCN(Cc4ccco4)CN3)nc(C)c2c1`: -0.5%. As for `O=[N+]([O-])c1ccccc1/C=N/n1c(-c2cccnc2)n[nH]c1=S`, the figure is 3.5%. On to `O=C(NCc1ccccc1)Nc1cccn(Cc2c(F)cccc2Cl)c1=O`, for which the inhibition is 53.7% (active). Next, `COC1CCCN(Cc2cn(C)nc2-c2ccc(Oc3ccccc3)cc2)C1` (configuration not stated): 8.1%; `Cc1cc2cc(C=O)c(Cl)nc2cc1C`: 58.2% (active). Next, `C#CCNC(=O)C1=C[C@H](c2ccc(Br)cc2)C[C@H](OCCCCO)O1`: 37.7%; `COCCNc1c(-c2ccc(OC)cc2)nc2ccc(Cl)cn12`: -8.6%. As for `O=C1C2C3C=CC(CC3)C2C(=O)N1/N=C/c1ccc(O)c(O)c1` (configuration not stated), the figure is -11.1%; as for `CCOc1cccc(N(C(=O)C2COc3ccccc3O2)C(C(=O)NC2CCCCC2)c2ccc(O)cc2)c1` (configuration not stated), -4.1%; as for `COc1ccc(CCC(=O)NNC(=S)NCc2ccc(F)cc2)cc1`, 1.2%.

Turning to `CC(=O)Nc1c(S(=O)(=O)c2ccccc2)c2nc3ccccc3nc2n1Cc1ccccc1`, the inhibition was 7.9%. As for `CCCC(=O)NC(c1ccc(OC)c(OC)c1)c1c(O)ccc2ccccc12` (configuration not stated), the figure is 23.2%; as for `COc1ccc(-n2c(CSc3nc(C)cc(C)n3)nnc2SCC(=O)Nc2nccs2)cc1`, 1.3%; as for `Cc1nn(CC(=O)Nc2sc3c(c2C#N)CCC(C(C)(C)C)C3)c(C)c1[N+](=O)[O-]` (configuration not stated), 21%. For `Cc1nc(-c2ccc(C(=O)Nc3ccccc3F)cc2)cs1`, the inhibition is -3.7%.

Take `Oc1ccc(NCc2cccc(OCc3ccc(F)cc3)c2)cc1`: the inhibition is 51.3% (active). `O=C(c1cnn(-c2ccccc2)c1)c1ccc2ccccc2c1O`: the inhibition was 23.1%. Regarding `O=C1/C(=C/c2ccco2)SC(=S)N1C1CCS(=O)(=O)C1` (configuration not stated), the inhibition is 54.7% (active). Take `CCn1c(C)c(C(C)=O)c(N2CCN(c3ccc(F)cc3)CC2)nc1=S`: the inhibition is -6.4%. For the compound `N#CC1=C(N)Oc2cc(O)ccc2C1c1ccccc1` (configuration not stated), the inhibition is 7.4%.

`Cc1ccc2nc(-c3cccnc3)c(Nc3ccccc3C)n2c1`: the inhibition was 4.7%. As for `NC(=O)c1ccc(N2CCN(c3ccc(O)cc3)CC2)c([N+](=O)[O-])c1`, the figure is 55.2% (active). As for `COc1ccc(NCc2cc3ccccc3[nH]c2=O)cc1`, the figure is 59.2% (active); as for `CCOc1cc(NC(=O)c2cccs2)c(OCC)cc1NC(=O)CCC(=O)NCCN1CCOCC1`, 10.6%; as for `COc1cc(CN2CCN(c3ccccc3F)CC2)cc(OC)c1O`, 24.9%. Next, `C/C(=N\N=C\c1ccc(N(C)C)cc1)c1cccc([N+](=O)[O-])c1`: -128%; `Cc1ccc(CN(c2ccc(C(=O)N3CCCC3)cc2)S(C)(=O)=O)cc1`: -1.2%.

With `COC(=O)C1=C(C)N(CCc2ccc(OC)c(OC)c2)C(=O)C1`, the inhibition was -10.6%. Next, `CN(C)c1nc(OCCOC(=O)c2ccccc2)nc(N(C)C)n1`: 10%; `COc1cc(C)c(Cl)cc1S(=O)(=O)NCCCN1CCOCC1`: 2%. Next, `COc1ccc(CCNC(=O)CS(=O)(=O)c2cn(CC(=O)N3CCCC3)c3ccccc23)cc1OC`: 46.9%.
